# Measured values reported in PubChem BioAssay (EPA / NIEHS).
# Several values for one entry are separate records, joined by “and”; a condition that tells them apart may be missing. Identical values can stand only once. Inconclusive results are not listed. Activity calls are given as the source filed them. The calls were made as follows: active = hit-call score of the fitted dose curve at least 0.9, where 1 is the maximum; inconclusive = response in the unintended direction; inactive = score below 0.9.
# What was measured:
# [1] = target: human Neurokinin, NK2 Receptor, TACR2 (gene 6865) (UniProt P21452); assay: NVS_GPCR_hNK2: NovaScreen (NVS) G Protein-Coupled Receptor Assay for human Neurokinin, NK2 Receptor (AID 2283278);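 also: actives reduce bound radioligand signal relative to DMSO baseline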
# Sequence of human Neurokinin, NK2 Receptor, TACR2 (gene 6865) (P21452 whole entry, looked up): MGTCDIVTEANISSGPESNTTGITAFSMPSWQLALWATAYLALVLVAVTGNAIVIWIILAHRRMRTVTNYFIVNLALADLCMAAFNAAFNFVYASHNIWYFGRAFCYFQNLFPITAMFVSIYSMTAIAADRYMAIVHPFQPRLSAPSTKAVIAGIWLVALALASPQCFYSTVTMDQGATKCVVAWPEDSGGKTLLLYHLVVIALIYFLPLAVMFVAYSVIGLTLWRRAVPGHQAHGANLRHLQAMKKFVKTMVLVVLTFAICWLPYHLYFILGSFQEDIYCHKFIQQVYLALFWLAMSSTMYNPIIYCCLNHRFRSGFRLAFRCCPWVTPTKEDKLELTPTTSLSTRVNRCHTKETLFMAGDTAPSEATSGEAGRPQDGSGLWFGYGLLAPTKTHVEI
# How it was run: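 Filter-based scintillation counting measured radioligand bound to receptor extracted from CHO cells, 4 hours after compound addition. Chemicals screened first at 25 uM in duplicate, with actives retested in concentration series relative to DMSO.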
# [2] = target: human Dopamine Receptor D4.4 (DRD4.4), DRD4 (gene 1815) (UniProt P21917); assay: NVS_GPCR_hDRD4.4: NovaScreen (NVS) G Protein-Coupled Receptor Assay for human Dopamine Receptor D4.4 (DRD4.4) (AID 2283264)
# How it was run: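 Filter-binding assay with a tritiated or iodinated ligand, cell-free receptor prepared from CHO, 1 hour. Loss of bound radioactivity versus DMSO; single 25 uM duplicate screen, then concentration-response for actives.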
# [3] = target: human Adrenergic, Alpha 2c Receptor (Adra2C), ADRA2C (gene 152) (UniProt P18825); assay: NVS_GPCR_hAdra2C: NovaScreen (NVS) G Protein-Coupled Receptor Assay for human Adrenergic, Alpha 2c Receptor (Adra2C) (AID 2283259)
# Sequence of human Adrenergic, Alpha 2c Receptor (Adra2C), ADRA2C (gene 152) (P18825 whole entry, looked up): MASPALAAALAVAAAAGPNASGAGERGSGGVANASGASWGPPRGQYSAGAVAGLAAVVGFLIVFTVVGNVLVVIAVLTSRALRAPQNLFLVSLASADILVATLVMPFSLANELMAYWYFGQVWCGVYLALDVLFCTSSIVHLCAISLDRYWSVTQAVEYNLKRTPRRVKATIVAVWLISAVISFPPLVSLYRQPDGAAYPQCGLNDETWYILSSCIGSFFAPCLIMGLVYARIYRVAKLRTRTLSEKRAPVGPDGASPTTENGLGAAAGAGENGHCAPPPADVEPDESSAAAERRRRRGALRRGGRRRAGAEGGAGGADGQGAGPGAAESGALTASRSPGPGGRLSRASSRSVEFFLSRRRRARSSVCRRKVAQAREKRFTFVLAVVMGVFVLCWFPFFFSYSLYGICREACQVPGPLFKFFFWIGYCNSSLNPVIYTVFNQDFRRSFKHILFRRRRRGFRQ
# How it was run: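 Screened first in duplicate at 25 uM, with actives then run as concentration series. Membranes from Sf9 cells were exposed for 1 h, and displacement of radioligand was counted after filtration, using DMSO as baseline.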
# [4] = target: Type-1 angiotensin II receptor (Homo sapiens) (UniProt P30556); assay: NVS_GPCR_hAT1: NovaScreen (NVS) G Protein-Coupled Receptor Assay for human Angiotensin II receptor type 1 (AT1) (AID 2283263)
# Sequence of Type-1 angiotensin II receptor (Homo sapiens) (P30556 whole entry, looked up): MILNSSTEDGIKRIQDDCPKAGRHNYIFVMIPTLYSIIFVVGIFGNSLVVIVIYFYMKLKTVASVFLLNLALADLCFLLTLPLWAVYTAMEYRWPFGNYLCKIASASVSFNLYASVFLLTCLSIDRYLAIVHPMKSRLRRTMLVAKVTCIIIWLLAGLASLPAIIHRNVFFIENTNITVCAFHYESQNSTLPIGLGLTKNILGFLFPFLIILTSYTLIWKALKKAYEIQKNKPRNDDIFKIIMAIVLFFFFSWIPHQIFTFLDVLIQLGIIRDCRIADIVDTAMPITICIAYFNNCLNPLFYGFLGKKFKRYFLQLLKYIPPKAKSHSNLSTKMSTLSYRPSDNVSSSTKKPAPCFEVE
# How it was run: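 Hits from a 25 uM duplicate screen (threshold e.g. 30% inhibition) were run in concentration-response with 50 uM top concentration. Displacement of specific radioligand from KAN-TS membrane preparations measured after 3 h by filter scintillation, DMSO as baseline.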
# [5] = target: D(1A) dopamine receptor (Homo sapiens) (UniProt P21728); assay: NVS_GPCR_hDRD1: NovaScreen (NVS) G Protein-Coupled Receptor Assay for human Dopamine Receptor D1 (DRD1) (AID 2283269)
# Sequence of D(1A) dopamine receptor (Homo sapiens) (P21728 whole entry, looked up): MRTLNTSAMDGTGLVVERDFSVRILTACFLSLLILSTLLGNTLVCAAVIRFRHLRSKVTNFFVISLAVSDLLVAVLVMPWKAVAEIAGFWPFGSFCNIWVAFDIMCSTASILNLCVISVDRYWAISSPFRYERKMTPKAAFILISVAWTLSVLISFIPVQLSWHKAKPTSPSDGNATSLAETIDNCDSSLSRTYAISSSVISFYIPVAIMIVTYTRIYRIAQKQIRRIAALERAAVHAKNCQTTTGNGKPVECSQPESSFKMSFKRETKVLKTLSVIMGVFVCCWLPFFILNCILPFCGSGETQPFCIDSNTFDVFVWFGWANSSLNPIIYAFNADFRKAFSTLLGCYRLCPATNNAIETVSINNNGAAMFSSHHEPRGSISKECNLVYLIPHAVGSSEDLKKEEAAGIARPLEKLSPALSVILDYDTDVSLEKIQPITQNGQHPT
# How it was run: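 HEK293-derived receptor preparation; radioligand competitive displacement; 1 h; filtration + scintillation counting. DMSO = negative control/baseline. Primary: 25 uM, duplicate; secondary: concentration–response for actives.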
# [6] = target: human Histamine 1 Receptor (H1), HRH1 (gene 3269) (UniProt P35367); assay: NVS_GPCR_hH1: NovaScreen (NVS) G Protein-Coupled Receptor Assay for human Histamine 1 Receptor (H1) (AID 2283268)
# Sequence of human Histamine 1 Receptor (H1), HRH1 (gene 3269) (P35367 whole entry, looked up): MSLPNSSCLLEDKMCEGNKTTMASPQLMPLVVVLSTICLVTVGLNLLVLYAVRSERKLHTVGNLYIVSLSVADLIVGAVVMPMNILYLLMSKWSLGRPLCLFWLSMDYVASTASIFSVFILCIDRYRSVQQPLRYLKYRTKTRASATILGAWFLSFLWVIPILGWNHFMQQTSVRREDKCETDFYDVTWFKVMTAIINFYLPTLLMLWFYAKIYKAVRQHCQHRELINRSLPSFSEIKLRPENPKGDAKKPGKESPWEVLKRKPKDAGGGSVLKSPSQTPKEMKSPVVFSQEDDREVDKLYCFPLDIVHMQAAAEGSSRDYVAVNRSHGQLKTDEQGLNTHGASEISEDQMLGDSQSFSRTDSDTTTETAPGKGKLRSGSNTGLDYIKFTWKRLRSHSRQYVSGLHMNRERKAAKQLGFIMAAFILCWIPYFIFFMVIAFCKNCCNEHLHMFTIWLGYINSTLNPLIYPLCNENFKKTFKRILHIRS
# How it was run: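 Filter-based scintillation detection of radioligand binding to human H1, 1 h incubation; chemicals screened in duplicate at 25 uM, then concentration-response; signal loss relative to DMSO taken as activity.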
# [7] = target: human Adrenergic, Beta 1 Receptor (Adrb1), ADRB1 (gene 153) (UniProt P08588); assay: NVS_GPCR_hAdrb1: NovaScreen (NVS) G Protein-Coupled Receptor Assay for human Adrenergic, Beta 1 Receptor (Adrb1) (AID 2283258)
# How it was run: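 Membranes/protein extracted from human neuroepithelioma cells, radioligand competition binding read by filtration and scintillation 2 h post-dose. Single 25 uM duplicate screen, then concentration-response follow-up; DMSO as negative control.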
# [8] = target: Beta-2 adrenergic receptor (Homo sapiens) (UniProt P07550); assay: NVS_GPCR_hAdrb2: NovaScreen (NVS) G Protein-Coupled Receptor Assay for human Adrenergic, Beta 2 Receptor (Adrb2) (AID 2283261)
# Sequence of Beta-2 adrenergic receptor (Homo sapiens) (P07550 whole entry, looked up): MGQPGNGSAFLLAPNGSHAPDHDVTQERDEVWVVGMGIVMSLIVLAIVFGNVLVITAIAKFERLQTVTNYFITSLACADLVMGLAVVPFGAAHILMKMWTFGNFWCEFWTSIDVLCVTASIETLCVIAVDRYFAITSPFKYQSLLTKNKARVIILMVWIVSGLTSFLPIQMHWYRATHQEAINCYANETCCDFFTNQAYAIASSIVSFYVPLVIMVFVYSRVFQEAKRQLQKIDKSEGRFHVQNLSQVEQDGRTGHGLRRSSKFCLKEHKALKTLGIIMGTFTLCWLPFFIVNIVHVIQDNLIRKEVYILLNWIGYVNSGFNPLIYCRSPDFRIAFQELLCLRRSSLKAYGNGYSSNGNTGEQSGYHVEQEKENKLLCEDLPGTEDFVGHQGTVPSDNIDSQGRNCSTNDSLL
# How it was run: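 Compounds screened in duplicate at 25 uM, then actives in concentration series. Human beta-2 receptor from CHO material, cell-free; radioligand displacement after 1 h measured by filtration and scintillation against DMSO baseline.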
# [9] = target: human Adrenergic, Beta 3 Receptor (Adrb3), ADRB3 (gene 155) (UniProt P13945); assay: NVS_GPCR_hAdrb3: NovaScreen (NVS) G Protein-Coupled Receptor Assay for human Adrenergic, Beta 3 Receptor (Adrb3) (AID 2283262)
# How it was run: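 A cell-free filter binding assay read by scintillation counting, with displacement of a specific radioligand measured after 1 hour. The receptor source was SK-N-MC extracts (cells pretreated with isoproterenol and 8-bromo-cAMP). Compounds were first tested at 25 uM in duplicate and then in concentration series.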
# [10] = target: human Leukotriene B4 Receptor 1 (LTB4-BLT1), LTB4R (gene 1241) (UniProt Q15722); assay: NVS_GPCR_hLTB4_BLT1: NovaScreen (NVS) G Protein-Coupled Receptor Assay for human Leukotriene B4 Receptor 1 (LTB4-BLT1) (AID 2283271)
# How it was run: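 Cell-free human neutrophil receptor preparation, 1 h exposure, radioligand binding read by filter scintillation counting. Single 25 uM duplicate screen, then concentration series topping at 50 uM; binding loss scored against DMSO baseline.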
# [11] = target: Neuropeptide Y receptor type 2 (Homo sapiens) (UniProt P49146); assay: NVS_GPCR_hNPY2: NovaScreen (NVS) G Protein-Coupled Receptor Assay for human Neuropeptide Receptor Y2 (NPY2) (AID 2283277)
# Sequence of Neuropeptide Y receptor type 2 (Homo sapiens) (P49146 whole entry, looked up): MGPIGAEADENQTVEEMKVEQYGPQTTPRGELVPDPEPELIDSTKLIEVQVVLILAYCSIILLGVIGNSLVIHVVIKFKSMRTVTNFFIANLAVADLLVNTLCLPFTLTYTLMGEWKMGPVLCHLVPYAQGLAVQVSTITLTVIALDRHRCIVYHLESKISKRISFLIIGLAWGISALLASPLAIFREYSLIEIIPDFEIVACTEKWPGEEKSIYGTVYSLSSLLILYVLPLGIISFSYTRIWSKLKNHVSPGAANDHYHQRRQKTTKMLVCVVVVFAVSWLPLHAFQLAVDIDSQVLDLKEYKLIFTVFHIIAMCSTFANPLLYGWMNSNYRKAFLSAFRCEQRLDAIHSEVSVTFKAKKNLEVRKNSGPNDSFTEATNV
# How it was run: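 Chemicals were first tested in duplicate at 25 uM, then actives in singleton concentration series to 50 uM. Tracer binding to SK-N-MC-derived protein measured cell-free after 1 h via filter scintillation; signal loss relative to DMSO.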
# [12] = target: Muscarinic acetylcholine receptor M1 (Homo sapiens) (UniProt P11229); assay: NVS_GPCR_hM1: NovaScreen (NVS) G Protein-Coupled Receptor Assay for human Muscarinic, M1 Receptor (AID 2283270)
# Sequence of Muscarinic acetylcholine receptor M1 (Homo sapiens) (P11229 whole entry, looked up): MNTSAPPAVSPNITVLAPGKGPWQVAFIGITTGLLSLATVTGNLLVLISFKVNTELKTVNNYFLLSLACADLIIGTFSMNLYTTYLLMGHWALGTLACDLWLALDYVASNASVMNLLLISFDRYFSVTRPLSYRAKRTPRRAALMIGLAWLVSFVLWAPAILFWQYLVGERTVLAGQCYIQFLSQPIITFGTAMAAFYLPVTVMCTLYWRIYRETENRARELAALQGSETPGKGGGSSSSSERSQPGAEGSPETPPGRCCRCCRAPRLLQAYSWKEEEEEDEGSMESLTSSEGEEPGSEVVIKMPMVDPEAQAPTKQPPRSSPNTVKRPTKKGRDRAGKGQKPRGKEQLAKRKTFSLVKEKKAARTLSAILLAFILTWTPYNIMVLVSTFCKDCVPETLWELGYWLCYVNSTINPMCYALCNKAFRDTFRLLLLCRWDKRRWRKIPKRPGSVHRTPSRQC
# How it was run: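 Actives from a duplicate 25 uM single-point screen were retested in concentration series. Binding measured as displacement of a radioligand from CHO-derived receptor preparation, 1 h incubation, filtration and scintillation counting, analysed as signal loss against DMSO.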
# [13] = target: human Neuropeptide Receptor Y1 (NPY1), NPY1R (gene 4886) (UniProt P25929); assay: NVS_GPCR_hNPY1: NovaScreen (NVS) G Protein-Coupled Receptor Assay for human Neuropeptide Receptor Y1 (NPY1) (AID 2283276)
# How it was run: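 Displacement of specific radioligand from NPY1 receptor of SK-N-MC origin, read by filtration and scintillation after 1 h. Compounds first tested at 25 uM in duplicate, then actives in concentration series; signal loss relative to DMSO.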
# [14] = target: human Neurotensin Receptor (NTS), NTSR1 (gene 4923) (UniProt P30989); assay: NVS_GPCR_hNTS: NovaScreen (NVS) G Protein-Coupled Receptor Assay for human Neurotensin Receptor (NTS) (AID 2283279)
# Sequence of human Neurotensin Receptor (NTS), NTSR1 (gene 4923) (P30989 whole entry, looked up): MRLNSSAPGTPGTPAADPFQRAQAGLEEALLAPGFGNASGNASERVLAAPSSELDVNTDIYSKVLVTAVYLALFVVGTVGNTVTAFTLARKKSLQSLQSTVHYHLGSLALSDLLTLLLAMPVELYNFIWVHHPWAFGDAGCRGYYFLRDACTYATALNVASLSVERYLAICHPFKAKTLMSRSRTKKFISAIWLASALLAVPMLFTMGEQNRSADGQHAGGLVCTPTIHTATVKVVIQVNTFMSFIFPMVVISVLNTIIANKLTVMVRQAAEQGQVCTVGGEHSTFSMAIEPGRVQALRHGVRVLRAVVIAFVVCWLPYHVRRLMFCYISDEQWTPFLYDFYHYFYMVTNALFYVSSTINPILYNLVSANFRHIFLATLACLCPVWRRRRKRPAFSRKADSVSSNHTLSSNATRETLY
# How it was run: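 Compounds competed with a radiolabelled ligand for binding to CHO-derived human neurotensin receptor; bound signal counted after filtration, 1 h. Screened first at a single concentration of 25 uM in duplicate, then concentration series to 50 uM maximum for actives.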
# [15] = target: Muscarinic acetylcholine receptor M2 (Homo sapiens) (UniProt P08172); assay: NVS_GPCR_hM2: NovaScreen (NVS) G Protein-Coupled Receptor Assay for human Muscarinic, M2 Receptor (AID 2283273)
# Sequence of Muscarinic acetylcholine receptor M2 (Homo sapiens) (P08172 whole entry, looked up): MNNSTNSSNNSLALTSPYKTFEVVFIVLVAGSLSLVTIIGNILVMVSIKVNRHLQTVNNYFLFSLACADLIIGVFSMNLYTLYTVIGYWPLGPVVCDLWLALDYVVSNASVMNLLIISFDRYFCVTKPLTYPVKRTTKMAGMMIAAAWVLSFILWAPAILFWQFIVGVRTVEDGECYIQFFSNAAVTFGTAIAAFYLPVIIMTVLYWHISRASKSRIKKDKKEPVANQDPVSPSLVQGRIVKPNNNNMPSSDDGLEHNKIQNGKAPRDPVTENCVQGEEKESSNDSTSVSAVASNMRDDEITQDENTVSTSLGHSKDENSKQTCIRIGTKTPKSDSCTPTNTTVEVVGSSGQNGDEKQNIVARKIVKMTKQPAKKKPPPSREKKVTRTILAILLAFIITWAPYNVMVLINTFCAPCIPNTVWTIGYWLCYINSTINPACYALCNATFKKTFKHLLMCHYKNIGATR
# How it was run: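 CHO-expressed human M2 receptor preparation, competitive displacement of a radioligand read by filter-based scintillation counting after 1 h. Single 25 uM duplicate screen, then concentration-response follow-up of actives; DMSO baseline.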
# [16] = target: human Endothelin Receptor Type A (ETA), EDNRA (gene 1909) (UniProt P25101); assay: NVS_GPCR_hETA: NovaScreen (NVS) G Protein-Coupled Receptor Assay for human Endothelin Receptor Type A (ETA) (AID 2283265)
# How it was run: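 Binding of radioligand to membrane protein extracted from SH-SY5Y cells was read by filtration and scintillation after 3 h. Compounds were screened at 25 uM in duplicate, with hits followed up in singleton concentration series to 50 uM.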
# [17] = target: human Dopamine Receptor D2 (DRD2), DRD2 (gene 1813) (UniProt P14416); assay: NVS_GPCR_hDRD2s: NovaScreen (NVS) G Protein-Coupled Receptor Assay for human Dopamine Receptor D2 (DRD2) (AID 2283266)
# Sequence of human Dopamine Receptor D2 (DRD2), DRD2 (gene 1813) (P14416 whole entry, looked up): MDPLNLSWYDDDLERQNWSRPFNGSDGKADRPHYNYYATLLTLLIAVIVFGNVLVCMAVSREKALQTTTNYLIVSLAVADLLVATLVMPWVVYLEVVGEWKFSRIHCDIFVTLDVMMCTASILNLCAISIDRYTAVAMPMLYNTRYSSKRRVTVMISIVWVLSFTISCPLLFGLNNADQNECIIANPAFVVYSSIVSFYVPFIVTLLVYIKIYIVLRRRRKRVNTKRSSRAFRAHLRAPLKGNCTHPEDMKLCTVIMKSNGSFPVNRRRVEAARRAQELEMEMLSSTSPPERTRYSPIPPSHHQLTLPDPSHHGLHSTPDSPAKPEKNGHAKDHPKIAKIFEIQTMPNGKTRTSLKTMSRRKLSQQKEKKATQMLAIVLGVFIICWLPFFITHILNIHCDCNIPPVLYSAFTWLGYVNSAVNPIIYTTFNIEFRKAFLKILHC
# How it was run: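 Test compound (25 uM, duplicate in the primary screen; concentration series at follow-up) competed with radioligand for human DRD2 in CHO-derived membrane protein. Filter-based scintillation counting was done 1.5 hours after dosing, with loss of signal analysed against DMSO.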
# [18] = target: human Endothelin Receptor Type B (ETB), EDNRB (gene 1910) (UniProt P24530); assay: NVS_GPCR_hETB: NovaScreen (NVS) G Protein-Coupled Receptor Assay for human Endothelin Receptor Type B (ETB) (AID 2283267)
# How it was run: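 Filter-based scintillation readout of radioligand displacement, 4 h, using membranes from human astrocytoma cells. Actives from a 25 uM duplicate screen were retested in concentration-response (top 50 uM) relative to DMSO baseline.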
# [19] = target: human Muscarinic, M4 Receptor, CHRM4 (gene 1132) (UniProt P08173); assay: NVS_GPCR_hM4: NovaScreen (NVS) G Protein-Coupled Receptor Assay for human Muscarinic, M4 Receptor (AID 2283274)
# How it was run: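 Filter-based scintillation counting of radioligand bound to CHO-expressed human M4 preparations after 1 h; loss of signal fitted versus DMSO. Initial duplicate testing at 25 uM, concentration-response follow-up for actives.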
smiles,measurement,setting,value
N[C@@H](Cc1cc(I)c(Oc2ccc(O)c(I)c2)c(I)c1)C(=O)O,outcome,[1],inactive
O=C(c1ccc(O)cc1O)c1ccc(O)cc1O,outcome,[2],inactive
CCOC(=O)C(C)Oc1ccc(Oc2cnc3cc(Cl)ccc3n2)cc1 (stereo unspecified),outcome,[3],inactive
COCCO,outcome,[4],inactive
CC1(C)C(C=C(Cl)Cl)C1C(=O)OCc1cccc(Oc2ccccc2)c1 (stereo unspecified),outcome,[5],inactive
CCNc1nc(N)nc(Cl)n1,outcome,[6],inactive
CC(C)(c1ccc(O)cc1)c1ccc(O)cc1,outcome,[7],inactive
same,outcome,[3],inactive
same,outcome,[8],inactive
same,outcome,[9],inactive
same,outcome,[5],inactive
same,outcome,[10],inactive
same,outcome,[11],inactive
CCCCOC(=O)C(C)Oc1ccc(Oc2ccc(C(F)(F)F)cn2)cc1 (stereo unspecified),AC50,[12],12.1 µM (active)
Cc1nn(C)c(Oc2ccccc2)c1C=NOCc1ccc(C(=O)OC(C)(C)C)cc1,outcome,[13],inactive
same,outcome,[1],inactive
CCOC(=O)NCCOc1ccc(Oc2ccccc2)cc1,outcome,[12],inactive
CCOC(=O)COc1cc(-n2ncc(C(F)(F)F)c(C)c2=O)c(F)cc1Cl,outcome,[6],inactive
c1ccc2[nH]c(-c3cscn3)nc2c1,outcome,[14],inactive
CCCOC(=O)NCCCN(C)C,outcome,[15],inactive
S=C(S)NCCNC(=S)S.[Mn+2].[S-]C([S-])=NCCN=C([S-])[S-].[Zn+2],outcome,[4],inactive
same,outcome,[16],inactive
same,outcome,[17],inactive
same,outcome,[6],inactive
same,outcome,[15],inactive
same,AC50,[1],117 nM (active) and 135 nM (active) and 170 nM (active)
COC(=O)c1ccc(CNS(C)(=O)=O)cc1S(=O)(=O)NC(=O)Nc1nc(OC)cc(OC)n1,outcome,[14],inactive
COC(=O)c1ccccc1S(=O)(=O)NC(=O)Nc1nc(OC(F)F)cc(OC(F)F)n1,outcome,[8],inactive
C#C[C@]1(O)CC[C@H]2[C@@H]3CCC4=CC(=O)CC[C@@H]4[C@H]3CC[C@@]21CC,outcome,[18],inactive
CC(=O)[C@H]1CC[C@H]2[C@@H]3CCC4=CC(=O)CC[C@]4(C)[C@H]3CC[C@]12C,outcome,[15],inactive
same,outcome,[19],inactive
CCOC(=O)C(C)Oc1ccc(Oc2nc3ccc(Cl)cc3o2)cc1 (stereo unspecified),outcome,[3],inactive
same,AC50,[12],17.2 µM (active)
COC(=O)c1ccccc1C(=O)O,outcome,[14],inactive
N#CSCSc1nc2ccccc2s1,AC50,[4],9.3 µM (active)
same,AC50,[5],14.8 µM (active) and 16.7 µM (active)
